Measurements taken from publication PMC7862700, “An all-to-all approach to the identification of sequence-specific readers for epigenetic DNA modifications on cytosine”.

Legend:
Test in all cases: DAPPL (digital affinity profiling via proximity ligation, sequencing); 10 mM Tris-HCl pH 7.5, 50 mM NaCl, 1 mM DTT, 4% glycerol, room temperature, 30 min; GST-TFs on glutathione beads, 16-mer random dsDNA library, 0.1% formaldehyde crosslink after washing; high values mean tight binding
Conditions in all cases: protein: recombinant; tags: N-terminal GST; dsDNA, one strand shown
[1] = biological target: T1, FEV (Homo sapiens, UniProt Q99581 1-238)
T1 sequence: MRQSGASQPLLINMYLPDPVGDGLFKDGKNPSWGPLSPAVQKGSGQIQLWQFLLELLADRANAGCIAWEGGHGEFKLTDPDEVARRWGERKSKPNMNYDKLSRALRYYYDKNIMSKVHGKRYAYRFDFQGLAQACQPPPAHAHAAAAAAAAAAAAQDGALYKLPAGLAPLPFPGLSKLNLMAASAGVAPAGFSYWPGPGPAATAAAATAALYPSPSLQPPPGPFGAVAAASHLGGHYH
How it was run: (§1)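 The binding signal reported is, for every hexamer, its read frequency for a factor over its read frequency for the tag-only sample. Reads came from pools of yeast-expressed, GST-fused human transcription factors on glutathione beads, barcoded with DNA and mixed with that sample, which were incubated with 200 nmole of a random double-stranded 16-mer DNA library in Tris/NaCl/DTT/glycerol buffer at room temperature for 30 min. After washing, the pools were crosslinked with 0.1% formaldehyde, proximity-ligated with BsaI/T4 ligase for 1 h at 37 °C, PCR-amplified and sequenced on an Illumina NextSeq500.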

[2] = biological target: ETV5 (Homo sapiens, UniProt P41161 1-510)
How it was run: as §1

[3] = biological target: T2, SPIC (Homo sapiens, UniProt Q8N5J4 1-248)
T2 sequence: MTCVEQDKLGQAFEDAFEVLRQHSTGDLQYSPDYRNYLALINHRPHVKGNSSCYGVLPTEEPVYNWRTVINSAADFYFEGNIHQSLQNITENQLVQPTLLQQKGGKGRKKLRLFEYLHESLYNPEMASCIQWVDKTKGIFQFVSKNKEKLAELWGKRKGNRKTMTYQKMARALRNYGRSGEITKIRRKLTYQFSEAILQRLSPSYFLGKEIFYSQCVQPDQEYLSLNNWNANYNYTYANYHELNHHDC
How it was run: as §1

[4] = biological target: ELF4 (Homo sapiens, UniProt Q99607 1-663)
How it was run: as §1

[5] = biological target: T3, ELK4 (Homo sapiens, UniProt P28324-2 1-405)
T3 sequence: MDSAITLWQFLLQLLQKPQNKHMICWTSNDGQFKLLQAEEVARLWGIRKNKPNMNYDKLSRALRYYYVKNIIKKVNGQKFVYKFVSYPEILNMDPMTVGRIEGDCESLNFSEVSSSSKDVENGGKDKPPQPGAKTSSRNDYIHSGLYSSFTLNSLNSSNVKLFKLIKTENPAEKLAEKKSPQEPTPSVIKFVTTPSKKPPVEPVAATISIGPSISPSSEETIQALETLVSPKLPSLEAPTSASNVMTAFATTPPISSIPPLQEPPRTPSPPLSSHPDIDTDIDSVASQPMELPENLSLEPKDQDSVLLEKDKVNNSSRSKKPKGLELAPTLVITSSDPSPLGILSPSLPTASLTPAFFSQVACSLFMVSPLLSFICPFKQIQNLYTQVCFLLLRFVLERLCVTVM
How it was run: as §1

[6] = biological target: T4, ETV2 (Homo sapiens, UniProt O00321 1-342)
T4 sequence: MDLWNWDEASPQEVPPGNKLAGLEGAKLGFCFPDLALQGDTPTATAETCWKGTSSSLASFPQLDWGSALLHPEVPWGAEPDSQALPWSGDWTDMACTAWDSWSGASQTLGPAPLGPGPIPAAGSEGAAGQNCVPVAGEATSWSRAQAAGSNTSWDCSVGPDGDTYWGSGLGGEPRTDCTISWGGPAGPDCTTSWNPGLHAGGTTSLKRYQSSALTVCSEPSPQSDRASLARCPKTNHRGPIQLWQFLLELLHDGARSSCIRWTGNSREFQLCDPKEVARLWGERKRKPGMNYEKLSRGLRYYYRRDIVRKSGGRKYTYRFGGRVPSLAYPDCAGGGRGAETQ
How it was run: as §1

[7] = biological target: T5, ELF3 (Homo sapiens, UniProt P78545 1-371)
T5 sequence: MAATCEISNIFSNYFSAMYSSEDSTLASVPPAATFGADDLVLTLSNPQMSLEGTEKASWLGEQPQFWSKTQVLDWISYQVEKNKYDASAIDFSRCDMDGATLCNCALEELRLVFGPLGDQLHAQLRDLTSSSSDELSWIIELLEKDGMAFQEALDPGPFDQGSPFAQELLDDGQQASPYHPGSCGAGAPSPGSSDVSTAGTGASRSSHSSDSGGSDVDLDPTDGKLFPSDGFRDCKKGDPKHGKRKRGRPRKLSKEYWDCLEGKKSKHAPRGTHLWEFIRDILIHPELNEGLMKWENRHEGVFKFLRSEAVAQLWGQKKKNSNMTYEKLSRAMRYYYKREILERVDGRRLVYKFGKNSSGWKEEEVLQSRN
How it was run: as §1

[8] = biological target: ETV1 (Homo sapiens, UniProt P50549 1-477)
How it was run: as §1

[9] = biological target: T6, ERF (Homo sapiens, UniProt P50548 1-548)
T6 sequence: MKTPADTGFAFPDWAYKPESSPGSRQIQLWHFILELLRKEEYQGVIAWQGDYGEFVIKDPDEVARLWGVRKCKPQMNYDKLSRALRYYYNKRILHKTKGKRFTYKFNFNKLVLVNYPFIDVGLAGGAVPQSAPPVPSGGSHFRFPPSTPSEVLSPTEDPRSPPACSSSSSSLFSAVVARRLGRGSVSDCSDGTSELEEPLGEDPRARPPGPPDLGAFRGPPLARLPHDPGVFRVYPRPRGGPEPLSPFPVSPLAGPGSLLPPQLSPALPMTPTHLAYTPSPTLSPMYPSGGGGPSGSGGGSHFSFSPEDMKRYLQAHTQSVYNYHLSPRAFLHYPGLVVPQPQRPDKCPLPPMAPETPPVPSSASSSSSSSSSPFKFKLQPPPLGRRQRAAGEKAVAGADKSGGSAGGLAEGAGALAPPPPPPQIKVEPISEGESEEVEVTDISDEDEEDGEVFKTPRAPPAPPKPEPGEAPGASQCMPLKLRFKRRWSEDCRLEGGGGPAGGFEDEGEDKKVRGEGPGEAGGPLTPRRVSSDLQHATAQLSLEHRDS
How it was run: as §1

[10] = biological target: T7, ETV3L (Homo sapiens, UniProt Q6ZN32 1-361)
T7 sequence: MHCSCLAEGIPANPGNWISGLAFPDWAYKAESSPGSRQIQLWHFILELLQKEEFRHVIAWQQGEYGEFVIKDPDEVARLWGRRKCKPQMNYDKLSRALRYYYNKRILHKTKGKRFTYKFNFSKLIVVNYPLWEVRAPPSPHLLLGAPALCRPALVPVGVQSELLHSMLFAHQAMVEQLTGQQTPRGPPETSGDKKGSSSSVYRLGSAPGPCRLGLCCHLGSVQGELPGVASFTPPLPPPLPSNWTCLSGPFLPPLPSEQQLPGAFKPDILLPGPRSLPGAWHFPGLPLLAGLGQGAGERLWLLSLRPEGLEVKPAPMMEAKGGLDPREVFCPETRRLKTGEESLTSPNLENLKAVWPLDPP
How it was run: as §1

[11] = biological target: T8, ETS2 (Homo sapiens, UniProt P15036 1-469)
T8 sequence: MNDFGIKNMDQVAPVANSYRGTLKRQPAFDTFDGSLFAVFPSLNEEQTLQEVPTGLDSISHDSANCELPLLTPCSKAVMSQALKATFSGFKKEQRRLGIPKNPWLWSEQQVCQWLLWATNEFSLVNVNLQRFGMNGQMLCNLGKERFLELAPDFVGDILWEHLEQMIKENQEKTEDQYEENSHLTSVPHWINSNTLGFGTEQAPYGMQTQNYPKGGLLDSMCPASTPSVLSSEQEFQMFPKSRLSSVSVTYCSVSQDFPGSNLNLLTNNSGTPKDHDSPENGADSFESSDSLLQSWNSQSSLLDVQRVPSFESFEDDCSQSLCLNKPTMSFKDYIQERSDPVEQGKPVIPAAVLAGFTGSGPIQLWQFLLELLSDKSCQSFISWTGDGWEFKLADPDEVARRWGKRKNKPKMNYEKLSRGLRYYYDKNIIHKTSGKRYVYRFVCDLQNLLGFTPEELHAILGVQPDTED
How it was run: as §1

[12] = biological target: T9, SPDEF (Homo sapiens, UniProt O95238 1-335)
T9 sequence: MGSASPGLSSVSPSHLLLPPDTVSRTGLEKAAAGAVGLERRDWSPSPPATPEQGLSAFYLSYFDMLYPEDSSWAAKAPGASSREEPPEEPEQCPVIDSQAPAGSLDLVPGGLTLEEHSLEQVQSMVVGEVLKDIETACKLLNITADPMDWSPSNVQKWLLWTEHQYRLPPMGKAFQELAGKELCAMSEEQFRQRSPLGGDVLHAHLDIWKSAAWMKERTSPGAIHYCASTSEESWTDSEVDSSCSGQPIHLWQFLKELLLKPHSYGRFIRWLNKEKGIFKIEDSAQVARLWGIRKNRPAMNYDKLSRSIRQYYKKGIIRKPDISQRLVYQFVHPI
How it was run: as §1

[13] = biological target: T10, ETV7 (Homo sapiens, UniProt Q9Y603 1-341)
T10 sequence: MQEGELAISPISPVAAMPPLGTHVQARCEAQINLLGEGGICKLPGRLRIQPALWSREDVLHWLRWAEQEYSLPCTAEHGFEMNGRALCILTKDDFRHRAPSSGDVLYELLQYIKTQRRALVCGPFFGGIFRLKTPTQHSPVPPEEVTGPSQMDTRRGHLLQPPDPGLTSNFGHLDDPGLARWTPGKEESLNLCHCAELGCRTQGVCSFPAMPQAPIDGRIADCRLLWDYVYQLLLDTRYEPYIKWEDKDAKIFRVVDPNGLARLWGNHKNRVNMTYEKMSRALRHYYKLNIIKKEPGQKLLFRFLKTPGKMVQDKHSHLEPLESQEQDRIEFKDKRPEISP
How it was run: as §1

[14] = biological target: T11, ELF5 (Homo sapiens, UniProt Q9UKW6-2 1-255)
T11 sequence: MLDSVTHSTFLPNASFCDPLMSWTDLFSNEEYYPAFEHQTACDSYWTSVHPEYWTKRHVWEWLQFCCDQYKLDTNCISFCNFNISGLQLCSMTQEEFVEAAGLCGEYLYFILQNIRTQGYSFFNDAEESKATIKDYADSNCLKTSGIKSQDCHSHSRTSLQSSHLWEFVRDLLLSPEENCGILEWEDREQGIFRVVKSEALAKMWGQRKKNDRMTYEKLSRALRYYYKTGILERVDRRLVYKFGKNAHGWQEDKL
How it was run: as §1

[15] = biological target: T12, ETV3 (Homo sapiens, UniProt P41162-2 1-143)
T12 sequence: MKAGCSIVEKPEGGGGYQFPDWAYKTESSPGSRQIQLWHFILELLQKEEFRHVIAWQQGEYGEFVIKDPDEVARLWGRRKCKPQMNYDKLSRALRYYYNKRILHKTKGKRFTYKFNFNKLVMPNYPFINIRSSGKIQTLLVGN
How it was run: as §1

[16] = biological target: ETV6 (Homo sapiens, UniProt P41212 1-452)
How it was run: as §1

Sequence of ETV6 (P41212 whole entry): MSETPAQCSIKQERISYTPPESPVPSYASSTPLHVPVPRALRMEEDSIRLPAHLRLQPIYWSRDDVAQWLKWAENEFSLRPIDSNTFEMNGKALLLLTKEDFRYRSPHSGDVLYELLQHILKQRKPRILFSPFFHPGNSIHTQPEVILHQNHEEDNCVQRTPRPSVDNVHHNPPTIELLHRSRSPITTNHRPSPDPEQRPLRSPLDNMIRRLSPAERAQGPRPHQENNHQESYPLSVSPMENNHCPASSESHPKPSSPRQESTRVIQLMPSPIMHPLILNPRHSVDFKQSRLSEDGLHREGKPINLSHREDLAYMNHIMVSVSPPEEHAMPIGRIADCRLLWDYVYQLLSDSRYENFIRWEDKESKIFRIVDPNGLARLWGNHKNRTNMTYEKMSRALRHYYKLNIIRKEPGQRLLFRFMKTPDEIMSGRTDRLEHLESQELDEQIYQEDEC
Sequence of ETV1 (P50549 whole entry): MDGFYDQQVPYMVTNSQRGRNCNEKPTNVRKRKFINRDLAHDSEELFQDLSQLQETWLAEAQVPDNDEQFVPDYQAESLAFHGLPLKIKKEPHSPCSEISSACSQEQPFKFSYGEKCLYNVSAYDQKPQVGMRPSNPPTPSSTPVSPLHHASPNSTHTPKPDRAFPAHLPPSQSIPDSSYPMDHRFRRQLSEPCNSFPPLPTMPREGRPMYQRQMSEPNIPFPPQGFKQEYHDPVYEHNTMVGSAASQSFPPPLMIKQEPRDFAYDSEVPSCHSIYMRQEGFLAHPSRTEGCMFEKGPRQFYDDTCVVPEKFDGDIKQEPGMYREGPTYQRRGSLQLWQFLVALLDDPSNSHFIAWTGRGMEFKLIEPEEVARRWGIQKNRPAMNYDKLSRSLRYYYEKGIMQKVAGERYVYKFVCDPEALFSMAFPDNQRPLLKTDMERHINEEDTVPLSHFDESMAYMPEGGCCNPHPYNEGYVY
Sequence of ELF4 (Q99607 whole entry): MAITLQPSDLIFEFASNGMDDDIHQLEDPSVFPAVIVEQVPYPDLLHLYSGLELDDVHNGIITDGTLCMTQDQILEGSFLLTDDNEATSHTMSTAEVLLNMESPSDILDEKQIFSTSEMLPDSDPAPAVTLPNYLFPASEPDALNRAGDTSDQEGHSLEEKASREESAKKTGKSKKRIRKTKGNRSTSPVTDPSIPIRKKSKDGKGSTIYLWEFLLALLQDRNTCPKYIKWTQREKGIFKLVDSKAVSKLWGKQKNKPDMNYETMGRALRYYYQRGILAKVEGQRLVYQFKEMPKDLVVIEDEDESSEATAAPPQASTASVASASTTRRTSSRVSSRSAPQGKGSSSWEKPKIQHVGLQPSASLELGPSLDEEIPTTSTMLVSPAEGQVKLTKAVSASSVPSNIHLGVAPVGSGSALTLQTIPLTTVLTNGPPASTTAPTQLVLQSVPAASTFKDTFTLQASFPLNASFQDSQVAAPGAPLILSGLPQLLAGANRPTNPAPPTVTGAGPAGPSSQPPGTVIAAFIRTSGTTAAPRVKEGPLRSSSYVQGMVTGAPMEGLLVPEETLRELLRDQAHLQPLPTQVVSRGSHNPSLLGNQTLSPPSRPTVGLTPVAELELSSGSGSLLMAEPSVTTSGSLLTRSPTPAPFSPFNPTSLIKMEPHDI
Sequence of ETV5 (P41161 whole entry): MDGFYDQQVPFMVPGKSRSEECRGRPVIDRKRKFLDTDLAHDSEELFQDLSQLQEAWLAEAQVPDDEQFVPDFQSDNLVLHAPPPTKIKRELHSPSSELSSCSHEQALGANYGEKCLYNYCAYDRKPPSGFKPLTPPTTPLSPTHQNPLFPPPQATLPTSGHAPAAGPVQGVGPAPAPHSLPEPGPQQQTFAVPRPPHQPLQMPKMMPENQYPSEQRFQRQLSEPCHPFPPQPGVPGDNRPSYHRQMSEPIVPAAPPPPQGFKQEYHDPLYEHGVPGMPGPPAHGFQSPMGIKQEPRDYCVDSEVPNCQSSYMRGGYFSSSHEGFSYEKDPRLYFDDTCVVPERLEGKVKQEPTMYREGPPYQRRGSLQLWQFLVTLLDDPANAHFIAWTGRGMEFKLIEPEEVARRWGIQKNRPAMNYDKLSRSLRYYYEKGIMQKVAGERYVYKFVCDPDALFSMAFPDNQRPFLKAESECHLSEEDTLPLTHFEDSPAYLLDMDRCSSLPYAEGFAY

| Sequence | binding signal [1] | binding signal [2] | binding signal [3] | binding signal [4] | binding signal [5] | binding signal [6] | binding signal [7] | binding signal [8] | binding signal [9] | binding signal [10] | binding signal [11] | binding signal [12] | binding signal [13] | binding signal [14] | binding signal [15] | binding signal [16] |
| --- | --- | --- | --- | --- | --- | --- | --- | --- | --- | --- | --- | --- | --- | --- | --- | --- |
| GAAACG | 1.36 fold enrichment (6-mer frequency, TF over GST control) | 1.21 fold enrichment (6-mer frequency, TF over GST control) | 1.19 fold enrichment (6-mer frequency, TF over GST control) | 1.14 fold enrichment (6-mer frequency, TF over GST control) | 1.05 fold enrichment (6-mer frequency, TF over GST control) | 1.28 fold enrichment (6-mer frequency, TF over GST control) | 1.27 fold enrichment (6-mer frequency, TF over GST control) | 1.29 fold enrichment (6-mer frequency, TF over GST control) | 1.27 fold enrichment (6-mer frequency, TF over GST control) | 1.18 fold enrichment (6-mer frequency, TF over GST control) | 1.17 fold enrichment (6-mer frequency, TF over GST control) | 1.23 fold enrichment (6-mer frequency, TF over GST control) | 1.4 fold enrichment (6-mer frequency, TF over GST control) | 1.29 fold enrichment (6-mer frequency, TF over GST control) | 1.28 fold enrichment (6-mer frequency, TF over GST control) | 1.34 fold enrichment (6-mer frequency, TF over GST control) |
| ACCAAC | 1.19 fold enrichment (6-mer frequency, TF over GST control) | 1.22 fold enrichment (6-mer frequency, TF over GST control) | 1.1 fold enrichment (6-mer frequency, TF over GST control) | 1.25 fold enrichment (6-mer frequency, TF over GST control) | 1.31 fold enrichment (6-mer frequency, TF over GST control) | 1.25 fold enrichment (6-mer frequency, TF over GST control) | 1.2 fold enrichment (6-mer frequency, TF over GST control) | 1.16 fold enrichment (6-mer frequency, TF over GST control) | 1.24 fold enrichment (6-mer frequency, TF over GST control) | 1.13 fold enrichment (6-mer frequency, TF over GST control) | 1.15 fold enrichment (6-mer frequency, TF over GST control) | 1.22 fold enrichment (6-mer frequency, TF over GST control) | 1.13 fold enrichment (6-mer frequency, TF over GST control) | 1.13 fold enrichment (6-mer frequency, TF over GST control) | 1.24 fold enrichment (6-mer frequency, TF over GST control) | 1.2 fold enrichment (6-mer frequency, TF over GST control) |
